Screens from PubChem.
Granule exo inh: blocks lytic granule exocytosis. TALL-104 LAMP-1 surface exposure, flow cytometry; cells stimulated with thapsigargin and PMA. inhibition, % at 10 µM. 360,000 compounds, 0.66% hits. AID 651702;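 active = inhibition above about 55%, limit read from the data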
NOD2 RIPK2 PPI: inhibitors of human NOD2-RIPK2 interaction. inhibition, % at 4.98 µM. 360,000 compounds, 0.38% hits. CHO BLA complementation NOD2-RIPK2, CCF4 ratio; in the data active = inhibition above about 21%
TLR9-MyD88 inh: TLR9-MyD88 interaction inhibition | Q9NR96+Q99836 | CHO BLA complementation TLR9-MyD88, CCF4 FRET ratio | inhibition, % at 4.98 µM | 340,000 compounds, 0.21% hits;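 active = inhibition above the mean over all tested compounds plus 3 SD, cut at about 21% in these data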
TLR4 MyD88 comp: inhibitors of human TLR4-MyD88 binding. AID 861. 200,000 compounds, 0.18% hits. HeLa CL3-4 TLR4/MyD88 BLA complementation, FRET ratio. inhibition, % at 8.4 µM; in the data active = inhibition above about 25%
Target sequence (O00206 whole entry, looked up): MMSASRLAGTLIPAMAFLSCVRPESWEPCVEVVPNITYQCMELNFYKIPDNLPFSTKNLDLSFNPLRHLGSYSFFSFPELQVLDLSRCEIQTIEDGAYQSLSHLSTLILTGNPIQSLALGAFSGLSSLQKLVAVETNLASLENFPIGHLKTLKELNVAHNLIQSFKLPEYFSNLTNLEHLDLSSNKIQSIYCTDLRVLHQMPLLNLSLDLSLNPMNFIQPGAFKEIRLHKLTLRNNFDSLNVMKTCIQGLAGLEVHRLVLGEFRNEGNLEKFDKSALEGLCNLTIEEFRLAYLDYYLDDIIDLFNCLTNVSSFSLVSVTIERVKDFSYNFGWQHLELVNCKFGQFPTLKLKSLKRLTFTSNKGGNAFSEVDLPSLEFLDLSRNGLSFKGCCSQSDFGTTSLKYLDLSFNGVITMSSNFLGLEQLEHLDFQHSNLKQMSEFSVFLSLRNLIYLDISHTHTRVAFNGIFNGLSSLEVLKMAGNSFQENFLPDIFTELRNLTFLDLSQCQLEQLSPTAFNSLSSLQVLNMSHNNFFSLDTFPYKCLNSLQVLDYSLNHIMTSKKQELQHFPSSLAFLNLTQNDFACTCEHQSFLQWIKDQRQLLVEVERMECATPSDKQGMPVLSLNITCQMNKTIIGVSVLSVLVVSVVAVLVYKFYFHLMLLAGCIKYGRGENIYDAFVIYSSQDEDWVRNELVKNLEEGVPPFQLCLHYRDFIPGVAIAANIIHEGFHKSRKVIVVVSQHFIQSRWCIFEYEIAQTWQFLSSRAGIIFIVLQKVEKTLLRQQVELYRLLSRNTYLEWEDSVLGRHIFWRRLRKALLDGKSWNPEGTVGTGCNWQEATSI
Target sequence (Q99836 whole entry, looked up): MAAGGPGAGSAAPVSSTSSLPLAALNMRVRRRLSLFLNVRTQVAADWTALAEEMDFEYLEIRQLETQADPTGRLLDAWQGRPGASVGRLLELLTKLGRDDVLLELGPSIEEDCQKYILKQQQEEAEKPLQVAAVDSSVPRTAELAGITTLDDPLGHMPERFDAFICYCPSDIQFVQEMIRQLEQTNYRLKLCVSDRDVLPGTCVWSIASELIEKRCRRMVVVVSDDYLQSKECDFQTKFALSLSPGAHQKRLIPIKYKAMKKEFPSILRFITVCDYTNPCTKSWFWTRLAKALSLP
ABHD5-PLIN5 inh: blocks binding of human ABHD5 to perilipin-5; Q00G26+Q8WTS1; inhibition, % at 4 µM; Split G. princeps luciferase complementation, luminescence, 4 h; 360,000 compounds, 0.78% hits; AID 602281;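 active = inhibition above the mean inhibition across every tested compound plus 3 SD, cut at about 22% in these data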
Beta2AR agonist: activates human beta-2 adrenergic receptor causing internalization. Am2.2-beta2AR cells, FAP receptor internalization, flow cytometry. response, % (concentration not given with the values). 340,000 compounds, 0.43% hits;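 active = response above a set limit, near 3 SD of response in nonfluorescent compounds, cut at about 42% in these data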
Beta2AR ag CP1: agonists of human beta-2 adrenergic receptor; shares compounds with Beta2AR agonist; percent response (surface receptor), % at 10 µM; 1,100 compounds, 25% hits; AID 540358; Am2.2-beta2AR cells, FAP surface receptor, flow cytometry; stronger effect = lower value;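 active = surface receptor percent response at or below 58%, roughly 3 SD from nonfluorescent compounds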
FAP fluor counter: counter-screen for beta-2AR agonists: fluorescence in Am2.2 cells. calls only at 10 µM. FAP fluorogen flow cytometry, fluorescence counterscreen; stronger effect = lower value. shares compounds with Beta2AR agonist. AID 588765. 1,100 tested, under 10 active;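 active = percent response below a set limit in fluorescence channel 1 and below 50% in channel 8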
Each line names hits and unclear results; the compound was inactive in the other large screens (follow-up assays come after a bar, where shown); ! = not active in a repeat. Shown are actives, neighbours in structure and some others; about 2% of the full set was active somewhere.

COC(=O)[C@@H](NC(=O)c1cc(COc2cncc(Cl)c2)on1)c1ccccc1	none (no result: TLR4 MyD88 comp) | Beta2AR ag CP1 inactive | FAP fluor counter inactive
Cc1ccc(Sc2ncccc2C(=O)NCC(c2ccc(F)cc2)N2CCOCC2)c(C)c1 (configuration not stated)	Beta2AR agonist 47 (no result: TLR4 MyD88 comp) | Beta2AR ag CP1 inactive | FAP fluor counter inactive
Cc1cc(C)c2c(N)c(-c3nnc(SCc4ccc(Cl)cc4)n3C)sc2n1	Beta2AR agonist 111 (no result: TLR4 MyD88 comp) | Beta2AR ag CP1 21 | FAP fluor counter inactive
O=C1CC(C(=O)Nc2ccccc2)C2(CCCC2)O1 (configuration not stated)	none
NC(=O)CC(NC(=O)c1cccc(Br)c1)c1ccc(N2CCN(c3ccccn3)CC2)c([N+](=O)[O-])c1 (configuration not stated)	Beta2AR agonist 97 (no result: TLR4 MyD88 comp) | Beta2AR ag CP1 14 | FAP fluor counter inactive
CCCc1c(-c2ccc(F)cc2F)ncn1Cc1ccccc1OC	none (no result: TLR9-MyD88 inh, TLR4 MyD88 comp, Beta2AR agonist)
COc1ccccc1NS(=O)(=O)c1cccc(NC(=O)c2nc3nc(C)cc(C)n3n2)c1	none | Beta2AR ag CP1 inactive | FAP fluor counter inactive
CCOC(=O)[C@]12CCC=C1N(Cc1ccc3c(c1)OCO3)C(=O)[C@H](CC(=O)NCC13CC4CC(CC(C4)C1)C3)C2	none (no result: TLR9-MyD88 inh, TLR4 MyD88 comp, Beta2AR agonist)
CCN1CCN(c2nc(N)c([N+](=O)[O-])c(Nc3ccc(C)cc3)n2)CC1	none
CCC(NC(=O)c1cc(COc2cncc(Cl)c2)on1)c1ccc(C)cc1 (configuration not stated)	none (no result: TLR4 MyD88 comp) | Beta2AR ag CP1 inactive | FAP fluor counter inactive
Cc1cc(N2CCN(C)CC2)ccc1NC(=O)c1cccc(S(=O)(=O)N2CCc3ccccc3C2)c1	Beta2AR agonist 42 | Beta2AR ag CP1 inactive | FAP fluor counter inactive
O=Cc1ccc(O)c2ncccc12	none (no result: TLR4 MyD88 comp) | Beta2AR ag CP1 inactive | FAP fluor counter inactive
O=[N+]([O-])c1ccc(Nc2ccccn2)c([N+](=O)[O-])c1	none
O=C1C=C(NC2CCCC2)CC(c2ccccc2)C1 (configuration not stated)	none (no result: TLR9-MyD88 inh) | Beta2AR ag CP1 inactive | FAP fluor counter inactive
CC1(C(=O)NS(=O)(=O)c2ccc(F)cc2F)CCN1C(=O)C1(c2ccc(Cl)cc2)CC1 (configuration not stated)	none (no result: TLR9-MyD88 inh, TLR4 MyD88 comp, Beta2AR agonist)
O=C/C(=C\Nc1ccccn1)c1nc2cc(Cl)ccc2o1	none
CCc1nc2ccc(C(=O)N3CCCC(C(N)=O)C3)cn2c1N(CCC(C)C)CCN(C)C (configuration not stated)	none (no result: TLR9-MyD88 inh, TLR4 MyD88 comp, Beta2AR agonist)
Cc1cc(C)c2c(=O)n(CC(=O)NCCCN3CCN(c4ccccc4F)CC3)sc2n1	none (no result: Granule exo inh, NOD2 RIPK2 PPI, TLR9-MyD88 inh, ABHD5-PLIN5 inh, Beta2AR agonist)
CCc1ccc(CN(C)C(=O)c2cc(COc3cncc(Cl)c3)on2)cc1	none (no result: TLR4 MyD88 comp, Beta2AR agonist) | Beta2AR ag CP1 inactive | FAP fluor counter inactive
CCCCn1c(=N)n(CC(O)COc2cccc(C)c2)c2ccccc21 (configuration not stated)	Beta2AR agonist 46 | Beta2AR ag CP1 inactive | FAP fluor counter inactive
CCc1cccc2c1NC1(CCCC1)CC2C (configuration not stated)	none (no result: TLR4 MyD88 comp) | Beta2AR ag CP1 inactive | FAP fluor counter inactive
CCCCn1c(N)c(N(CC)C(=O)c2ccc3c(c2)S(=O)(=O)c2ccccc2C3=O)c(=O)[nH]c1=O	Beta2AR agonist 55 | Beta2AR ag CP1 inactive | FAP fluor counter inactive
CC(=O)NC(c1cccc(F)c1)c1nc(-c2csc3ccccc23)cs1 (configuration not stated)	none (no result: TLR9-MyD88 inh, TLR4 MyD88 comp, Beta2AR agonist)
COc1ccc(CN2CCC[C@]3(N[C@H](c4ccc(C(F)(F)F)cc4)[C@@H]4C(=O)N(Cc5ccccc5)C(=O)[C@@H]43)C2=O)cc1	none (no result: TLR4 MyD88 comp, Beta2AR agonist)
COc1ccc(OC)c(S(=O)(=O)Nc2ccc3c(c2)OCCO3)c1	none (no result: TLR4 MyD88 comp, Beta2AR agonist)
COc1ccc(CCN2C(=O)CSCC2(C)C(=O)Nc2ccc3c(c2)OCCO3)cc1OC (configuration not stated)	none (no result: TLR9-MyD88 inh, TLR4 MyD88 comp, Beta2AR agonist)
CC(C)=CCC(C)(C)C1OCCN1C(=O)c1ccccc1 (configuration not stated)	Beta2AR agonist 61.7 | Beta2AR ag CP1 21.6 | FAP fluor counter inactive
CCOC(=O)CSc1ccc(-c2nc3ccccc3[nH]2)cn1	Beta2AR agonist 46 | Beta2AR ag CP1 inactive | FAP fluor counter inactive
C[C@@H]1CCCCO[C@@H](CN(C)C(=O)CCCN(C)C)[C@@H](C)CN([C@H](C)CO)C(=O)c2cc(N(C)C)ccc2O1	none (no result: TLR9-MyD88 inh, TLR4 MyD88 comp, Beta2AR agonist)
O=C(OCc1cccc(C(F)(F)F)c1)c1cc(S(=O)(=O)N2CCOCC2)ccc1F	Beta2AR agonist 56 (no result: TLR4 MyD88 comp) | Beta2AR ag CP1 inactive | FAP fluor counter inactive
CCN(CCNCC(O)COc1ccccc1C(C)C)c1cccc(C)c1 (configuration not stated)	Beta2AR agonist 45 (no result: TLR4 MyD88 comp) | Beta2AR ag CP1 inactive | FAP fluor counter inactive
O=C(CC1Oc2ccccc2NC1=O)NCCc1ccccc1 (configuration not stated)	Beta2AR agonist 44 | Beta2AR ag CP1 inactive | FAP fluor counter inactive
O=C(COc1ccccc1F)N1c2ccccc2CCc2ccccc21	Beta2AR agonist 63 | Beta2AR ag CP1 15 | FAP fluor counter inactive
NC(=O)CC(NC(=O)c1cccc(Br)c1)c1ccc(N2CCC(Br)CC2)c([N+](=O)[O-])c1 (configuration not stated)	none (no result: TLR4 MyD88 comp)
Cc1nc(NCc2ccco2)c2c(C)c(C)sc2n1	none
Cn1c(SCC(=O)N/N=C/C=C/c2ccco2)nc2ccccc21	none | Beta2AR ag CP1 inactive | FAP fluor counter inactive
CC(Oc1ccc(Cl)cc1Cl)c1nc(-c2ccc(NC(=O)c3ccco3)cc2)no1 (configuration not stated)	Beta2AR agonist 66.3 | Beta2AR ag CP1 inactive | FAP fluor counter inactive
COc1ccc(NS(=O)(=O)c2cc(NC(=O)c3nc4nc(C)cc(C)n4n3)ccc2C)cc1	none | Beta2AR ag CP1 inactive | FAP fluor counter inactive
Cc1cc(-c2ccc(S(=O)(=O)N3CCN(C)CC3)s2)on1	none (no result: TLR4 MyD88 comp)
Cc1ccc(Cn2nc(C)c(NC(=O)CSc3nc4c(c(C(F)(F)F)n3)CCc3ccccc3-4)c2C)cc1	Beta2AR agonist 46 | Beta2AR ag CP1 inactive | FAP fluor counter inactive
